Bioassay records deposited in PubChem by National Center for Advancing Translational Sciences (NCATS).
Sampled rows, rich in hits. Any-hit rate of the full collection: about 19%.
HT1080NT lethal – kills 2HG-producing HT-1080-NT fibrosarcoma cells. HT-1080-NT fibrosarcoma viability, CellTiter-Glo ATP luminescence, 48 h. Potency, µM (doses to about 46.1 µM), usual class: cytotoxic. 1.6% of 360,000 active;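 note: NT is the 2HG producing partner of a matched IDH1 knockdown line; nearly all actives have a fitted effect of over 55% in size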
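Fibrosarcoma NT cells, 750 per well in 5% FBS RPMI, were exposed to compound for 48 hours. Viability: CellTiter-Glo luminescence.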
HT1080 IDH1KD tx – toxicity to HT-1080 IDH1 knockdown cells (counter line); 2% of 360,000 active; Potency, µM (titrated, usually from 46.1 µM), hits mostly cytotoxic; HT-1080 IDH1 knockdown viability, ATP luminescence, 48 h
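Knockdown cells (IDH1KD HT-1080) received compounds 2 h after plating at 750 cells/well and were kept 48 h at 37 °C in 5% FBS RPMI. A CellTiter-Glo luminescence read gave % activity for curve fitting.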
IL-1B inflam inh – inflammasome signaling inhibition, IL-1 beta readout | THP-1 LPS/ATP IL-1B secretion, AlphaLISA, 16 h; stronger effect = lower value | activity change, % at 57.5 µM | 4.7% of 360,000 active | AID 743279; in the data active = activity change below about -50%; inconclusive = mostly about -30% to -49%
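Secreted IL-1B measured by AlphaLISA bead assay after 16 h compound exposure of THP-1 cells; compounds (final up to 57.5 uM) added 1 h before LPS (250 ng/mL) and ATP (1.25 mM) stimulation; lower signal means less secretion.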
TDP1 cell noCPT – qHTS for Inhibitors of human tyrosyl-DNA phosphodiesterase 1 (TDP1): qHTS in cells in absence of CPT | Potency, µM (top dose mostly 46.2 µM), actives largely listed as inhibitors | DT40 Tdp1-/- hTDP1 cells, no CPT, ATP luminescence, 48 h | 15% of 420,000 active | AID 686978, 2013; note: nearly all actives have a fitted effect of over 55% in size
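Stably hTDP1-transfected Tdp1-null chicken DT40 cells were treated with library compounds minus camptothecin and grown for at least 48 hr at 37 °C, after which cellular ATP was quantified by luminescence.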
TDP1 cell CPT – DT40-hTDP1 cell growth loss with CPT. chicken DT40 Tdp1-/-;hTDP1 cells + 20 nM CPT, ATP luminescence, 48 h. 12% of 420,000 active. Potency, µM (titrated, usually from 46.2 µM), usual class: inhibitors; note: nearly all actives have a fitted effect of over 55% in size
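Cell growth measured by CellTiter-Glo luminescence after a minimum 48 h, 37 C compound exposure with 20 nM CPT in Tdp1-knockout DT40 cells stably expressing hTDP1, seeded 400/well; qHTS titration format.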
Hits are given with their value; 0 = inactive; ? = inconclusive; - = no result given; [ ] = another dose, or the depositor's remark. Unless noted, calls come from the whole dose curve; as a rule, active = well fitted curve in the direction sought with a large enough effect; inconclusive = small, poorly fitted or top-dose-only effect, or another doubt; inactive = no such curve, though single readings can be large; an effect the other way counts as inactive or inconclusive.

SMILES	HT1080NT lethal	HT1080 IDH1KD tx	IL-1B inflam inh	TDP1 cell noCPT	TDP1 cell CPT
Cc1cccc(Cc2c(C)nc3nc(SCC(=O)NCc4ccco4)nn3c2C)c1	0	0	0	?	?
CCn1c(SCC(=O)N2CCCc3ccccc32)nc2cccnc21	0	0	0	18.4µM	?
C=C1C(=O)[C@]23C[C@H]1CC[C@H]2[C@]1(C)[C@@H](OC(C)=O)CC[C@@](C)(C(=O)OC)[C@H]1C[C@@H]3OC(C)=O	3.7µM	2.6µM	-116	0.92µM	0.58µM
COc1ccc(CCNC(=O)c2c(O)c3c([nH]c2=O)CCCC3)cc1OC	0	0	0	?	?
CCC(NS(=O)(=O)c1ccc2c(c1)Cc1cc(S(=O)(=O)NC(CC)C(=O)O)ccc1-2)C(=O)O (stereo not drawn)	0	0	0	0	0
CC1NC(=O)NC1CCCCC(=O)O (stereo not drawn)	0	0	0	?	?
CC(C)c1ccc(-c2noc(SCC(=O)N3CCCCC3)n2)cc1	-	-	-	11.6µM	?
Cc1cc(C)c(Cn2c3ccccc3c3cnn(CC(=O)NCc4ccccn4)c(=O)c32)c(C)c1	0	0	0	23.1µM	20.6µM
Cc1nc2c(c(C)c1CCC(=O)Nc1ccc(F)cc1)c(=O)n(C)c(=O)n2C	-	-	-	13µM	?
CC(C)C(=O)Nc1ccc(-c2nc3ccccc3c(=O)o2)cc1	0	0	0	0	0
CCCCNc1nc(-c2ccccc2)c(C(=O)OCC)cc1C#N	?	?	0	23.1µM	?
O=C(COc1ccc(Cl)cc1)Nc1nnc(S(=O)(=O)N2CCc3ccccc32)s1	-	-	-	18µM	?
COc1ccc(N2CCN(C(=O)c3cc4c(-c5ccc(Cl)cc5)nn(C)c4s3)CC2)cc1	0	0	0	16µM	?
CN1CCN(c2nc(-c3ccccc3Cl)nc3ccccc23)CC1	0	0	?	0	0
Cc1ccc(-c2onc(C)c2C)cc1S(=O)(=O)N1c2ccccc2CC1C (stereo not drawn)	-	-	-	16µM	?
CCCC(CCC)C(N)=O	-	-	-	0	0
COc1ccc(Nc2nc(-c3sc(C)nc3C)cs2)cc1	5.2µM	3.7µM	0	1.2µM	1.2µM
CCOc1ccc(NC(=S)N(C)C)cc1	0	0	0	0	0
COc1ccccc1Nc1c2ccccc2nc2ccccc12	16.4µM	?	-93.0	16.4µM	16.4µM
O=C(c1cnn(-c2nccc(-c3ccccc3F)n2)c1C1CC1)N1CCN(CCO)CC1	-	-	-	0	0[9.04 µM]
Cc1cc(C)c(C)c(N=Nc2nc3ccccc3n2C)c1C	?	?	?	23µM	?
Cc1ccc(-n2c(SCC(=O)Nc3cccc(S(N)(=O)=O)c3)nc3ccccc32)cc1	0	?	0	?	18µM
Cc1cccc2cc(C(c3nnnn3C3CCCC3)N3CCOCC3)c(=O)[nH]c12 (stereo not drawn)	0	0	0	0	0
CC(=O)Nc1nc(-c2cc([N+](=O)[O-])cs2)cs1	0	0	0	?	0
COc1nc2c(c(-c3cc(Br)cs3)c1C#N)Cc1ccccc1-2	0	0	0	26µM	?
SMILES	HT1080NT lethal	HT1080 IDH1KD tx	IL-1B inflam inh	TDP1 cell noCPT	TDP1 cell CPT
Cc1cc(/C=C2\SC(=Nc3ccccc3)NC2=O)c(C)n1-c1ccc(S(N)(=O)=O)cc1	7.3µM	5.2µM	0	2.6µM	5.2µM
COc1cc2c(cc1OC)C(C)N(Cc1ccc3c(c1)OCO3)CC2 (stereo not drawn)	0	0	0	18µM	?
CCOC(=O)c1c(C)[nH]c(C)c1C(=O)COC(=O)[C@@H](NC(=O)c1ccccc1OCC)C(C)C	?	0	0	20.6µM	?
CC(C)c1ccc(NC(=O)C2(C)Cc3c(-c4ccc(N(C)C)cc4)ccnc3O2)cc1 (stereo not drawn)	0	0	0	16µM	?
[O-]C(=C(C(=S)Nc1cccc2ccccc12)[n+]1ccccc1)c1ccc2c(c1)OCCO2	0	0	0	?	0
COc1ccc(C(c2nnnn2CC2CCCO2)N2CCN(c3cccc(C)c3C)CC2)cc1 (stereo not drawn)	0	0	0	18.4µM	?
CC(=O)N/C(=C\c1ccccc1)C(=O)OCC(=O)NC(=O)c1ccccc1	0	0	0	0	0
COc1ccc(C(=O)C(=O)N2CCC(Cc3ccccc3)CC2)cc1OC	0	0	0	20.6µM	?
Clc1ccc(-c2nc3c4ccccc4ccn3c2CC2CCCCC2)cc1	0	0	0	0	0
CCN(C(=O)COC(=O)/C=C/c1ccco1)C1CCCCC1	0	0	0	0	0
CCCC(=O)c1c(NCCO)cc(C)oc1=O	0	0	0	0	0
COc1cc(C(C)=O)ccc1OCC(=O)OCCCOC(=O)COc1ccc(C(C)=O)cc1OC	0	0	0	0	0
CCN(CC)C(=O)c1[nH]cnc1C(=O)N[C@@H](C)C(=O)OCc1ccccc1	0	0	0	10µM	?
CC1=C(C(=O)OCc2ccc3c(c2)OCO3)C(c2ccc(F)cc2)NC(=O)N1 (stereo not drawn)	4.5µM	5µM	0	4.1µM	4.1µM
O=C1C(Oc2ccccc2)C(c2ccc3c(c2)OCO3)N1CCc1ccc(F)cc1 (stereo not drawn)	0	0	0	?	0
CCC(=O)Nc1c(-c2ccc(C)cc2)nc2ccc(C)cn12	0	0	0	0	0
O=C(CCN1CCOCC1)N/N=C/c1cc(Br)cc(Br)c1O	?	?	0	18µM	6.5µM
O=C(NC(=S)Nc1ccc(S(=O)(=O)N2CCCCC2)cc1)c1cccs1	0	0	0	18µM	26µM
CCC(C(=O)NCCCN(CC)Cc1ccccc1)n1nc(C)c2sc3ccccc3c2c1=O (stereo not drawn)	0	?	0	?	?
CCOC(=O)c1cc(C#N)c(N2CCOCC2)nc1-c1ccccc1	0	0	0	?	0
CCCCNC(=O)c1ccc(Cn2c(=S)[nH]c3c([nH]c4ccc(OC)cc43)c2=O)cc1	?	18.4µM	0	?	0
COC(=O)CNC(=O)/C=C/c1ccc(OC)cc1	0	0	0	0	0
Cc1ccc(N=C2NC(=O)CS2)cc1C	0	0	0	0	0
O=C(Nc1cc(Cl)ccc1-n1cncn1)c1ccc(Br)o1	0	0	0	0	0
Cc1cccc(C(=O)Nc2nnc(SCc3cc(=O)n4cccc(C)c4n3)s2)c1	-	-	-	0	0
